Measured values reported in PubChem BioAssay AID703 (NMMLSC, 2007).

biological target: Integrin alpha-4 (Homo sapiens) (UniProt P13612); test: VLA-4 ligand binding increase, concentration series – cell-based, LDV-FITC binding, flow cytometry, dose response (AID 703); conditions: Jurkat cells, stronger effect = higher value
Sequence (P13612 whole entry, looked up): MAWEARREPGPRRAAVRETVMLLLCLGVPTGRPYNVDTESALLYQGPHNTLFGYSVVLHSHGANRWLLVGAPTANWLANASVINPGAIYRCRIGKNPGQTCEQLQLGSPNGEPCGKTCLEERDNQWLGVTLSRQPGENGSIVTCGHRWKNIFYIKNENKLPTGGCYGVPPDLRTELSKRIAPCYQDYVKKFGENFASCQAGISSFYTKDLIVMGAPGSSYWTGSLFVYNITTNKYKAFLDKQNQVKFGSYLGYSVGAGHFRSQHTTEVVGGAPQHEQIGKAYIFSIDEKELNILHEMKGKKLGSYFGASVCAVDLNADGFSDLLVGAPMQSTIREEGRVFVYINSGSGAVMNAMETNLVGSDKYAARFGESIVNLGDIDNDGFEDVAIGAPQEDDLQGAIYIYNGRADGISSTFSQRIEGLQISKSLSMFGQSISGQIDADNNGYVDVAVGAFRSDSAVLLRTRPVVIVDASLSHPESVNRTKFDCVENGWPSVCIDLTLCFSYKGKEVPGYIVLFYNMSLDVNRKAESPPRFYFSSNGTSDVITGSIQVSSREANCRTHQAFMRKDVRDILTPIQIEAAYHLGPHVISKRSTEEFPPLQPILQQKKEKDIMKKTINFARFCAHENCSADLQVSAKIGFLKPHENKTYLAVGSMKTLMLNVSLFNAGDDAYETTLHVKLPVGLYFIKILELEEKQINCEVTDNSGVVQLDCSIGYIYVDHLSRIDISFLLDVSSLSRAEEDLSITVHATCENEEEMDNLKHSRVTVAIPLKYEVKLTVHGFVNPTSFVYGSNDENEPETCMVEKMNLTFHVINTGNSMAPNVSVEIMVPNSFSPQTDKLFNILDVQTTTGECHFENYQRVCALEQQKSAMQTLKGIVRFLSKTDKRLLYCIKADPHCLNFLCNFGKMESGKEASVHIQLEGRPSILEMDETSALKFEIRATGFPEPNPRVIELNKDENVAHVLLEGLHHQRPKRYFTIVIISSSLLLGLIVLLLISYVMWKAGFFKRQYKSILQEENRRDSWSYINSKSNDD

Activation at 0 C, inactive:
CN(C)CCCN1c2ccccc2Sc2ccc(C(F)(F)F)cc21 0, CCCCC[C@H](O)/C=C/[C@H]1C=CC(=O)[C@@H]1C/C=C\CCCC(=O)O 0, N#Cc1c(N2CCCC2)nc(N)c2c(N)nc(N3CCCC3)cc12 0, COC(=O)C1CCN(C(=O)NC(C)(C)C)CC1 0
